Compounds without any hit were thinned out: in the full panel of roughly 83,000, 20% have a hit.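 For each line, cells grew in 96-well plates with the test compound present at a single concentration for 48 hours.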 A number with no mark means an inactive call. Activity calls are given as the source filed them. The calls were made as follows: active = growth percent below 10; inactive = the rest.

This experiment deals with SF-539 CNS. Kind of experiment: NCI-60 one-dose screen, 48 h (100 = growth as untreated, 0 = no growth, -100 = all killed). Conditions: 10 µM unless noted.
With `C=C1C(=O)O[C@H]2[C@H]1CC/C(COC(=O)NCc1ccc(Cn3c(=O)sn(CCCC)c3=O)cc1)=C\CC[C@@]1(C)O[C@@H]21`, the growth was 59.6%. For `O=C(Nc1ncc(Cc2ccccc2)s1)c1cc(-c2ccccc2)nc2ccccc12` the value was 101%; for `CC(=O)Oc1ccccc1C(=O)N(Cc1ccc2c(Cl)cc(Cl)c(O)c2n1)c1ccccc1`, 59%; for `O=C(Nc1ccccc1)Nc1ccccc1CNc1nc(Nc2ccc(OCCN3CCCC3)cc2)ncc1Cl`, 31%.

Consider `C#Cc1ccc(NC(=O)Cc2ccc(/C=C/C(=O)c3nccn3C)cc2)cc1`, for which the growth was 26.3%.

Regarding `O=C(O)c1nn(-c2ccc(Cl)cc2)nc1N1CCCC1`, the growth was 96.1%. Take `CCc1ccc(Cc2cnc(NC(=O)c3cc(C)oc3C)s2)cc1`: the growth is 31.2%. For `O=C(NCCN1CCOCC1)c1cncnc1Nc1ccc2c(ccn2Cc2ccccn2)c1` the value was 100%; for `CC/C(=C(/c1ccc(Cl)cc1)c1ccc(OCCN2CCCCCC2)cc1)c1ccccc1`, 84.3%. Consider `CC(=O)OCC(=O)O[C@@H]1C[C@]2(C(C)C)O[C@@]1(C)[C@@H]1CC[C@@H](C)[C@H]1[C@@H]2OC(=O)/C=C/c1ccccc1`, for which the growth is 92.4%. For the compound `COc1ccc(C(=O)/C=C/c2ccc(C)cc2)cc1S(N)(=O)=O`, the growth was 25%. For the compound `Cc1ccc(Nc2oc(-c3ccccc3)nc2[P+](c2ccccc2)(c2ccccc2)c2ccccc2)cc1`, the growth was -60.7% (active). For `COc1ccc(N/N=C/c2ccc3c(c2)Sc2ccccc2N3C)cc1` the value was 57.1%.

The values are drawn from PubChem BioAssay (NCI).
